# Measurements from PubChem BioAssay (Tox21).
# “And” between values parts separate entries of the source, which are not always exact repeats. Identical values can stand only once. Results filed as inconclusive are left out. Where a call stands in place of a potency, no number is given. The source holds several records for some structures; these can differ, active in one and inactive in another. The source made the active and inactive calls. Unless noted, calls come from the whole dose curve; as a rule, active = well fitted curve in the direction sought with a large enough effect in the repeat runs; inconclusive = weak or mixed curves; inactive = no such curve, though single readings can be large; an effect the other way counts as inactive or inconclusive.
# How the values were obtained:
# [1] = biological target: Retinoic acid receptor RXR-alpha (Homo sapiens) (UniProt P19793); test: qHTS assay to identify small molecule agonists of the RXR signaling pathway (AID 1159527; calls by dose curve; note: nearly all actives have a fitted effect of over 35% in size)
# Outline: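 Beta-lactamase reporter assay, agonist format. Engineered HEK 293T line, charcoal-stripped FBS at 2%, overnight (16 hr) exposure, fluorescence at 460 and 530 nm after 405 nm excitation.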
# [2] = qHTS assay to identify small molecule agonists of the RXR signaling pathway - cell viability counter screen (AID 1159529); note: nearly all actives have a fitted effect of over 50% in size; note: potency is the fitted concentration of half-maximal effect
# Outline: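 Same-well viability check after the LiveBLAzer FRET read: CellTiter-Glo added, luminescence measured after 30 min at room temperature. Reporter HEK 293T cells had been treated with compounds for 16 hr following a 5 hr preincubation.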
# [3] = qHTS assay to identify small molecule antagonists of the retinoid acid receptor (RAR) signaling pathway - cell viability counter screen (AID 1159551); note: nearly all actives have a fitted effect of over 35% in size
# Outline: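 In this counter screen, the RARE-luciferase line C3RL4 was exposed for 6 h at 37 C and 5% CO2 to compounds with retinol at 1 uM final. Cellular ATP, read by luminescence, served as the viability measure.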
# [4] = qHTS assay to identify small molecule antagonists of the retinoic acid receptor (RAR) signaling pathway (AID 1159552; note: nearly all actives have a fitted effect of over 50% in size)
# Outline: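 Readout: luciferase luminescence, 30 min post-reagent at RT. Setup: C3RL4 RARE reporter cells, compounds plus retinol 1 uM final, 6 hr incubation at 37 C and 5% CO2.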
# [5] = qHTS assay to identify small molecule agonists of the retinoic acid receptor (RAR) signaling pathway (AID 1159553); details: C3RL4 RARE luciferase reporter, agonist, 6 h; activation: at 73.3 µM (top of the series) unless noted; note: potency is the fitted concentration of half-maximal effect
# Outline: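 In this cell-based screen, 1,000 C3RL4 cells per well were cultured overnight, dosed with test chemicals in DMSO for 6 hr, and assessed for RARE luciferase luminescence.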
# [6] = qHTS assay to identify small molecule antagonists of the estrogen related receptor (ERR) signaling pathway - cell viability counter screen (AID 1224818)
# Outline: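 Viability of ERR cells, CellTiter-Fluor fluorescence; 17.5 h compound exposure at 37 C, DMSO vehicle; 30 min reagent incubation at 37 C/5% CO2.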
# [7] = qHTS assay to identify small molecule antagonists of the estrogen related receptor (ERR) signaling pathway (AID 1224819; note: nearly all actives have a fitted effect of over 50% in size)
# Outline: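 Seed ERR cells 2,000/well; rest 6 h at 37 C/5% CO2; pin compounds in DMSO; incubate 18 h at 37 C; add One-Glo; wait 30 min at room temperature; measure luminescence.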
# [8] = qHTS assay to identify small molecule agonists of the estrogen related receptor (ERR) signaling pathway (AID 1224820); note: potency is the fitted concentration of half-maximal effect
# Outline: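 After 6 h plating (2,000 cells/well) and 18 h compound treatment at 37 C, ERR cells were lysed with One-Glo and luminescence read after 30 min at room temperature.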
# [9] = system: estrogen-related receptor alpha (ERRalpha) with PGC-1alpha coactivator, human; test: qHTS assay to identify small molecule antagonists of the estrogen related receptor signaling pathway with the pleiotropic PPARgamma coactivator (PGC) (AID 1224821; calls by dose curve;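 note: lower luminescence signal means antagonism of PGC/ERR signalling; nearly all actives have a fitted effect of over 50% in size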)
# Outline: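 Luminescence from One-Glo luciferase reagent (30 min, room temperature) measured after 18 h compound treatment at 37 °C. Cells carry the PGC/ERR reporter and were seeded 6 h prior to dosing.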
# [10] = qHTS assay to identify small molecule antagonists of the estrogen related receptor signaling pathway with the pleiotropic PPARgamma coactivator (PGC) cell viability counter screen (AID 1224822)
# Outline: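 17.5 h compound treatment of PGC/ERR cells at 37 C; readout CellTiter-Fluor fluorescence; run alongside the PGC/ERR antagonist screen to flag cytotoxic compounds.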
# Retinoic acid receptor RXR-alpha (Homo sapiens), sequence (P19793 whole entry, looked up): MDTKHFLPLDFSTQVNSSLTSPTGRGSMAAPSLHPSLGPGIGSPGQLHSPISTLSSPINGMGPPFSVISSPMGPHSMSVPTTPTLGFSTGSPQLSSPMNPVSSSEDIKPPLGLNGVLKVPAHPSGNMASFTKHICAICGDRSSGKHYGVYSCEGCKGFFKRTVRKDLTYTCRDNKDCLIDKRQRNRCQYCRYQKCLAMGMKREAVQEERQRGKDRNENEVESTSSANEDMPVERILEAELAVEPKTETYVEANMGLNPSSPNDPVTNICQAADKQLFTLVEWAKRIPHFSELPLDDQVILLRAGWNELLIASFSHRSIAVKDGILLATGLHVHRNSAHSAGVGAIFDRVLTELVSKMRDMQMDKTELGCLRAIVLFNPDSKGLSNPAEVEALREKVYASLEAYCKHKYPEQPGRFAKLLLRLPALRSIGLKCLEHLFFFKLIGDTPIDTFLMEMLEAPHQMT
SMILES,Potency [1],Potency [2],Potency [3],Potency [4],Potency [5],outcome [6],Potency [7],Potency [8],Potency [9],Potency [10]
CCOc1cc(Oc2ccc(C(F)(F)F)cc2Cl)ccc1[N+](=O)[O-],inactive,inactive,inactive,inactive,inactive,,,,,
CN(C)c1ccc(C(=O)c2ccc(N(C)C)cc2)cc1,inactive,inactive,inactive,inactive,1.21 µM (active) and 1.22 µM (active),,,,,
CC(C)N(C(=O)SCC(Cl)=C(Cl)Cl)C(C)C,inactive,inactive,inactive,inactive,inactive,,,,,
O=C(CCl)c1ccccc1,inactive,inactive,inactive,inactive,inactive,,,,,
N#CCCCl,inactive,inactive,inactive,inactive,inactive,,,,,
N#Cc1cc(Br)c(O)c(Br)c1,inactive,11 µM (active) and 13.3 µM (active),inactive,inactive,inactive,,,,,
ClC1C(Cl)C(Cl)C(Cl)C(Cl)C1Cl (stereo not given),inactive,inactive and 43.6 µM (active),inactive,inactive,inactive,,,,,
CCN(CC)C(=O)/C(Cl)=C(\C)OP(=O)(OC)OC,inactive,inactive,inactive,inactive,inactive,,,,,
CC(C)c1ccc(CO)cc1,inactive,inactive,inactive,inactive,inactive,,,,,
CNC(=O)N(C)c1nnc(C(C)(C)C)s1,inactive,inactive,inactive,inactive,inactive,,,,,
Nc1ccc(Cl)cc1N,inactive,inactive,inactive,inactive,1.6 µM (active) and 545 nM (active),inactive,inactive,5.88 µM (active),inactive,inactive
Nc1c(Cl)cc([N+](=O)[O-])cc1Cl,inactive,inactive,inactive,inactive,inactive,,,,,
